Test results as given in PubChem BioAssay (NCATS).
Results filed as inconclusive are left out. The source made the active and inactive calls. Calls come from the whole dose curve. Bridge positions count the residues as written; N and C are the ends. Square brackets hold non-standard residues; d marks the D form. Peptide text beside a SMILES is read from it. Orn = NCCC[CH](N)C(=O)O; Mpa = O=C(O)CCS

Experiment: Primary qHTS to identify inhibitors of SARS-CoV-2 cell entry (AID 1645846); note: nearly all actives have a fitted effect of over 45% in size
Details: SARS-CoV-2 pseudovirus cell entry assay, luminescence; activity change, negative = inhibition: at 57.1 µM (top of the series) unless noted
From the text: Assay Provider: Wei Zheng, Ph.D.
National Center for Advancing Translational Sciences, National Institute of Health, Rockville, MD.
SARS-CoV-2 spike protein, within the viral envelope, mediates viral attachment and infection of host cells. The SARS-CoV-2 spike protein specifically binds to the host receptor ACE2 (Angiotensin-converting enzyme 2). This interaction promotes endocytosis of the viral particle, additional events lead to viral-host cell membrane fusion and release of the viral contents, allowing viral replication.
While SARS-CoV-2 requires BSL-3 facilities for live virus work, pseudotyped partices (PP) that incorporate SARS-CoV-2 spike proteins without replication elements could facilitate studies on viral entry mechanisms in a BSL-2 setting. This PP cell entry assay could also enable screening of small molecule compound libraries in BSL-2 setting to identify inhibitors of SARS-CoV-2 cell entry.
PROTOCOL TABLE (format as described by Inglese J, Shamu CE and Guy RK. 2007)
SEQUENCE No. (e.g., 1, 2, 3, etc.); […] (e.g., Cells, Incubation, Reagent, etc.); VALUE and DESCRIPTION.
1. Cells. Seed 1500 HEK293-ACE2 cells (Expi293F with stable expression of human ACE2) in 2 uL/well media (DMEM, 10% FBS, 1x L-glutamine, 1x Pen/Strep, 1 ug/ml puromycin) in white 1536-well assay plates (Greiner #782073).
2. Incubation. Incubate at 37C with 5% CO2 overnight (~16 h).
3. Compounds. Dispense 23 nL/well compounds in DMSO via pin transfer.
4. Incubation. Incubate for 1 hr at 37C 5% CO2.
5. Reagent. Dispense 2 uL/well of SARS-CoV-2-S pseudotyped particles. [a] PPs are produced with murine leukemia virus pseudotyping. [b] SARS-CoV-2-S is Wuhan-Hu-1 sequence (BEI #NR-52420) with C-terminal 19 amino acid truncation.
6. Centrifuge. […]
7. Incubation. Incubate at for 48 hr at 37C 5% CO2
8. Centrifuge. Remove supernatant with gentle centrifugation using a Blue Washer (BlueCat Bio).
9. Reagent. Dispense 4 uL/well of Bright-Glo Luciferase detection reagent (Promega #E2620).
10. Incubation. Incubate for 5 min at room temperature.
11. Detection. Read luminescence signal (Viewlux plate reader, PerkinElmer). Data was normalized with wells containing SARS-CoV-2-S PP as 100%, and wells containing bald PP (no fusion protein) as 0%.
Potency is the fitted concentration of half-maximal effect.

Compound | activity change, negative = inhibition | outcome | Potency
CCOc1ccc(CC2NC(=O)CCSSCC(C(=O)N3CCCC3C(=O)NC(CCCN)C(=O)NCC(N)=O)NC(=O)C(CC(N)=O)NC(=O)C(C(C)O)NC(=O)C(C(C)CC)NC2=O)cc1 (stereo not given) ([Mpa]Y(Et)ITNCP[Orn]G-NH2; disulfide 1-6; configuration not given here) | -38.4% |  | 
CC(C)C[C@@H]1NC(=O)[C@@H](C(C)C)NC(=O)[C@@H]2CCCN2C(=O)[C@@H](CC(=O)O)NC(=O)[C@@H](Cc2c[nH]c3ccccc23)NC1=O (cyclo(L[dW][dD]P[dV])) | -6.47% |  | 
CC(C(=O)O)c1ccc(C2CCCCC2)c2ccccc12 (stereo not given) | -4.82% |  | 
O=C1N=C(N2CCOCC2)CN1c1ccc(Cl)cc1 | -29.2% |  | 
O=C(O)CNC(=O)c1nc(Cl)c2ccccc2c1O | -5.6% |  | 
CS(=O)(=O)OCCCNCCCOS(C)(=O)=O | -19.8% |  | 
NC(=O)c1cc(F)cc2c1C(=O)N(C1CCN(C3CCC(F)(F)CC3)CC1)C2 | -24% |  | 
CNC(=O)[C@H]1O[C@@H](n2cnc3c(NCc4cccc(I)c4)nc(Cl)nc32)[C@H](O)[C@@H]1O |  | inactive | 
CCCCC[C@H](O)/C=C/[C@H]1[C@H](O)CC(=O)[C@@H]1CCCCCCC(=O)O | -2.28% |  | 
C[C@H]1[C@H](O)[C@@H](C)/C=C/C=C/CC/C=C/C=C/C=C/C=C/[C@H](O[C@@H]2O[C@H](C)[C@@H](O)[C@H](N)[C@@H]2O)C[C@@H]2O[C@](O)(C[C@@H](O)[C@H](O)CC[C@@H](O)C[C@@H](O)C[C@@H](O)CC(=O)O[C@H]1C)C[C@H](O)[C@H]2C(=O)O | -39.7% |  | 
NC[C@H]1O[C@H](O[C@H]2[C@H](O)[C@@H](O[C@H]3O[C@H](CO)[C@@H](O)[C@H](N)[C@H]3O)[C@H](N)C[C@@H]2N)[C@H](N)C[C@@H]1O | -8.09% |  | 
O=C1CC(c2c[nH]c3ccc(F)cc23)C(=O)N1 (stereo not given) | 1.8% |  | 
CC(C)OC(=O)[C@H](C)N[P@](=O)(CO[C@H](C)Cn1cnc2c(N)ncnc21)Oc1ccccc1 | -96.1% |  | 
COc1cc(OC)c2c(=O)[nH]c(-c3cc(C)c(OCCO)c(C)c3)nc2c1 |  | inactive | 
CCN(CCCOc1ccc2c(Nc3cc(CC(=O)Nc4cccc(F)c4)[nH]n3)ncnc2c1)CCOP(=O)(O)O | -62.3% |  | 
CC(C)C[C@H](NC(=O)CNC(=O)c1cc(Cl)ccc1Cl)B1OC(=O)C(CC(=O)O)(CC(=O)O)O1 | -97.4% |  | 
C[C@@H](Oc1cc(C(=O)Nc2ccc(C(=O)N3CCN(C)CC3)cc2)nnc1N)c1c(Cl)ccc(F)c1Cl |  |  | 12.6 µM (active)
Cc1nc(-c2cccnc2)sc1C(=O)Nc1ccccc1-c1cn2c(CN3CCOCC3)csc2n1 |  | inactive | 
Nc1nc2cc(-c3ccc4ncc(C(=O)N5CCOCC5)n4c3)ccc2o1 |  | inactive | 
Oc1cc(O)cc(O)c1 | -21.2% |  | 

Compound | activity change, negative = inhibition | outcome | Potency
Cc1sc2c(c1C)C(c1ccc(Cl)cc1)=NC(CC(N)=O)c1nnc(C)n1-2 (stereo not given) | -23.3% |  | 
Cc1c(-c2c(-c3ccc(F)o3)sc3ncnc(O[C@@H](Cc4ccccc4OCc4ccnn4CC(F)(F)F)C(=O)O)c23)ccc(OCCN2CCN(C)CC2)c1Cl | -7.93% |  | 
[2H]C([2H])([2H])C(O)([C@@H](C)/C=C/[C@@H](C)[C@H]1CC[C@H]2/C(=C/C=C3C[C@@H](O)C[C@H](O)C3)CCC[C@]12C)C([2H])([2H])[2H] | -60.1% |  | 
CC(Nc1ncnc2nc[nH]c12)c1cc2cccc(Cl)c2c(=O)n1-c1ccccc1 (stereo not given) | -36.2% |  | 
CCCCCCC(COC(=O)c1cccnc1)(COC(=O)c1cccnc1)COC(=O)c1cccnc1 | -17.5% |  | 
C=CCNC1=C2C[C@@H](C)C[C@H](OC)[C@H](O)[C@@H](C)/C=C(\C)[C@H](OC(N)=O)[C@@H](OC)/C=C\C=C(/C)C(=O)NC(=CC1=O)C2=O |  |  | 14.1 µM (active)
Clc1ccc(-c2nc3sccn3c2/C=N/OCc2ccc(Cl)c(Cl)c2)cc1 | -8.8% |  | 
CCC(Oc1ccccc1)C(=O)N[C@@H]1C(=O)N2[C@@H]1SC(C)(C)[C@@H]2C(=O)O (stereo not given in full) | -26.6% [at 114 µM] |  | 
CC(C)c1c(-c2ccccc2)nc2c(C#N)c[nH]n2c1=O |  | inactive | 
CCCCCCO[C@@H](C)c1cccc(-c2csc(NC(=O)c3cc(Cl)c(/C=C(\C)C(=O)O)c(Cl)c3)n2)c1OC | -33.5% |  | 
NCc1ccc(OCCCc2sc(-c3ccc4c(c3)/C(=N/Nc3nc5ccccc5s3)CCC4)nc2C(=O)O)cc1 | 1.79% |  | 
N#Cc1cc2cc(CN3CCC(Nc4ncnc5sc(CC(F)(F)F)cc45)CC3)c(O)cc2n1Cc1cn[nH]c1 |  |  | 17.8 µM (active)
Fc1ccc(-c2nc(-c3ccccc3F)[nH]c2-c2ccncc2)cc1 | -6.32% |  | 
C1=C/COCc2cc(ccc2OCCN2CCCC2)Nc2nccc(n2)-c2cccc(c2)COC/1 |  |  | 3.16 µM (active)
CCOC(=O)N[C@@H]1CC[C@@H]2[C@@H](C1)C[C@H]1C(=O)O[C@H](C)[C@H]1[C@H]2/C=C/c1ccc(-c2cccc(F)c2)cn1 |  |  | 28.2 µM (active)
C[C@@H]1CCN(C(=O)N2CCCC2)C[C@@H]1N(C)c1ncnc2[nH]ccc12 |  | inactive | 
Cc1c(N)nc(C(CC(N)=O)NCC(N)C(N)=O)nc1C(=O)NC(C(=O)NC(C)C(O)C(C)C(=O)NC(C(=O)NCCc1nc(-c2nc(C(=O)NCCCN[C@@H](C)c3ccccc3)cs2)cs1)C(C)O)C(O[C@@H]1O[C@@H](CO)[C@@H](O)[C@H](O)[C@@H]1O[C@H]1O[C@H](CO)[C@@H](O)[C@H](OC(N)=O)[C@@H]1O)c1cnc[nH]1 (stereo not given in full) | -97.1% |  | 
Fc1ccc(-c2csc3ncnc(NCc4ccc5c(c4)OCO5)c23)cc1 |  |  | 10 µM (active)
CC[C@@H](Oc1cccc(CN(CCCOc2ccc(OC)cc2)c2nc3ccccc3o2)c1)C(=O)O | -15.3% |  | 
COc1ccc(CNc2nc(N3CCC[C@H]3CO)ncc2C(=O)NCc2ncccn2)cc1Cl |  | inactive | 
